# Bioassay records from PubChem BioAssay.
# Pf Dd2 growth: inhibitors of Plasmodium falciparum Dd2 growth; P. falciparum Dd2 growth, SYBR Green, 72 h; Potency, µM (doses to about 28.9 µM), without a hit: top-dose activity, negative = inhibition, most hits filed as inhibitors; 120,000 tested, 4.3% active; AID 1347417; active = well fitted inhibition curve with a large enough effect;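 also: plate controls were DMSO vehicle for no effect and reference drug for full effect; nearly all actives have a fitted effect of over 65% in size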
#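 Infected erythrocytes (Dd2, 0.3% parasitemia, 2.5% hematocrit final) are added to compound in RPMI-1640/Albumax II medium, grown 72 h at 37C in low oxygen, then lysed with saponin/Triton-X containing SYBR Green and read by fluorescence.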
# Numbers without * were called inactive; i = inactive; [ ] = remark or other dose. The full list was thinned out, with hits kept by preference. Potency is read from the fitted curve at half-maximal effect.
SMILES,Pf Dd2 growth
COCCOc1ccc2c(n1)CCN(C(=O)Cc1ccccc1C)C2,28.4%
COC(=O)CNC(=O)C1CCc2nnc(-c3ccccc3OC)n21 (centres undefined),36.7%
CC(=O)N[C@H]1CN(S(=O)(=O)c2ccc(C)c(F)c2)C[C@@H]1C(C)C,4.1%
CCC1(N2CCN(C(=O)COc3ccc(Cl)cc3C)CC2)CCN(C(=O)NC)C1 (centres undefined),-35.0%
N#Cc1cccc(C(=O)N2C[C@@H](CO)[C@H](c3ccccn3)C2)c1,19.2%
CCc1ccc(CN2CCN(c3ccc(C(N)=O)cn3)CC2)nc1,-13.5%
CC[C@H]1CN2CC[C@H]1C[C@@H]2CNS(=O)(=O)c1cccs1,-5.4%[44.1 µM]
CC(C)c1ccc([S+](=O)([O-])c2nnn3c2nc(N2CCC(F)CC2)c2ccccc23)cc1,-27.7%
COc1ccc(O)cc1CN1CCC2(CCNCC2)C1,-15.3%
CCC(=O)Nc1ccc2nc(SCc3ccccc3)sc2c1,-27.6%
Cc1cc(C)c([S+](=O)([O-])c2nnn3c2nc(N2CCOCC2)c2ccccc23)c(C)c1,8.91µM*
CNC(=O)[C@@H](c1ccccc1OC)N1CCC[C@H]1C(=O)N(C)CCN(C)C,4.8%[44.1 µM]
COc1ccc(CN2CCCCC23Cc2ccccc2CN(C(C)=O)C3)cc1 (centres undefined),24.6%
Cc1nc(CN2CC3(CCN(C)C3)c3cc(C(=O)NCc4cccs4)ccc32)cs1 (centres undefined),-3.3%[44.1 µM]
Cn1ccnc1CN1CCCC12CCN(c1ccc(C(F)(F)F)cn1)CC2,i
COc1cccc(N2C(=O)NC(=NC3CCCCC3)C23CCCN(C(=O)c2ccccc2OC)C3)c1 (centres undefined),-17.7%
Cc1nc(-c2cccs2)cc([C@H]2CN3CC[C@H]2C[C@@H]3COC(=O)Nc2ccc(C(C)C)cc2)n1,7.08µM*
CN(CC1CCOCC1)C(=O)c1ccccc1Cl,22.6%
O=c1c2nc(-c3cccc(C(F)(F)F)c3)ccc2ncn1Cc1ccccn1,-7.8%[44.1 µM]
Cc1nc(-c2ccco2)cc([C@H]2CN3CC[C@H]2C[C@@H]3CNC(=O)c2ccccc2)n1,i
Cc1nc(-c2ccco2)cc([C@H]2CN3CC[C@H]2C[C@@H]3CNS(=O)(=O)c2cccs2)n1,7.08µM*
Cc1ccc(OCCSc2nc(-c3ccccc3C)nc3cc(=O)[nH]n23)cc1Cl,3.7%
CN1Cc2ncnc(NCc3cccnc3)c2CN(c2ccccc2)C1=O,27.6%
CCNC(=O)c1ccc(-n2c(-c3ccccc3)cc3c2CCCCC3)cc1,-1.6%
Nc1c(C(=O)Nc2ccc(OC(F)(F)F)cc2)sc2nc3c(cc12)N1CCC3CC1,11.2µM*
SMILES,Pf Dd2 growth
Cc1ccc(OCC(=O)N2CCC(c3noc(-c4ccccc4)n3)C2)cc1 (centres undefined),13.6%[5.79 µM]
Cc1cc2nc(CO[C@H]3CN(C)C[C@H]3F)[nH]c2cc1C,i
c1ccc(-c2ccc(CNCc3cccs3)o2)cc1,i
Clc1ccc(CCNC(c2nnc(-c3ccccc3)o2)c2ccccc2Cl)cc1 (centres undefined),11.2µM*
Cc1oc(-c2ccccc2Cl)nc1CN1C(=O)CN=C(c2ccccc2)c2cc(Cl)ccc21,-12.4%
O=C(Cc1ccccc1F)N1CCC2(CC1)N(c1ccccc1)C(=O)CS2(=O)=O,-39.5%
COc1ccc(C(=O)N(C)Cc2cccn2C)cc1,-5.8%[44.1 µM]
CC(C)c1cc(C2CCCN2C(=O)CCc2cc3n(n2)CCCNC3)no1 (centres undefined),-5.6%
COCC1CN(C2CCC2)CC12CCN(C(=O)Cc1ccccc1F)CC2 (centres undefined),5.62µM*
CCc1cnc(C)nc1N1CCC(Oc2ccc3ccccc3c2)(C(=O)O)CC1,-8.6%
CCc1nnc2ccc(NCC3CCCO3)nn12 (centres undefined),-8.9%
COc1ccc(-c2cn3cccnc3n2)cc1NC(=O)c1cc(C)cc(C)c1,12.6µM*
CC(=O)Nc1ccc(CN2CCC3(CC2)C(=O)Nc2ccccc23)cc1,-13.6%
Cc1cnc(CC2CCN(S(=O)(=O)c3cn(C)cn3)C2)n1C(C)C (centres undefined),-12.2%
COC[C@@H]1CN(C(=O)c2ccc(OC)c(F)c2)C[C@H]1C(N)=O,17.4%
Cc1ccc(Cn2cc(-c3ccncc3)cc2C(=O)NCC2CC2)cc1,11.2µM*
COC[C@@H]1OC[C@@]2(C)C3CC[C@@H](O)[C@@H](CC(=O)N4CCCCC4)[C@]3(C)CC[C@H]2O1 (some centres undefined),-18.0%[44.1 µM]
CCOc1ccccc1NC(=O)N1c2ccccc2CC1c1noc(C(C)C)n1 (centres undefined),i
CCc1ccc(C2=C(C)C(N3CCC(C(=O)Nc4cccc(OC)c4)CC3)=NS2(=O)=O)cc1,i
CNC(=O)N1CCC(Cc2noc(C3CCOCC3)n2)C1 (centres undefined),1.6%
COc1cccc(N2C(=O)NC(=NC3CCCCC3)C23CCCN(Cc2ccc(F)cc2)C3)c1 (centres undefined),12.6µM*
CCS(=O)(=O)c1ccc2oc([C@H]3CCN(Cc4cccc(Cl)c4)C3)nc2c1,-5.6%[44.1 µM]
COc1ccc(NC(=O)Cn2c(-c3ccccc3)nc(C)c(CCO)c2=O)cc1OC,i
CC(C)c1ccccc1OCC(=O)c1ccc2c(c1)N(CC(=O)N1CCOCC1)C(=O)CO2,i
Cc1ccc(-n2nc3c(N4CCC(C(=O)NC5CCCCC5)CC4)nnc(C)c3c2C)cc1,9.7%
SMILES,Pf Dd2 growth
Cc1ccc(CNC(=O)N2CCCN(C(=O)C3CC3)C(c3ccccc3)CC(=O)NCC2)cc1 (centres undefined),-8.8%
Cc1ccc(-c2cc3c(n2-c2ccc(C)cc2)CC(C)(C)CC3=O)cc1,-25.0%[5.79 µM]
Cc1nc2ccccc2c(=O)n1-c1ccc(NC(=O)c2ccc([N+](=O)[O-])cc2)cc1,15.3%
Cc1ccc(-c2cc3c(=O)n(CCNC(=O)c4ccc5c(c4)OCO5)ccn3n2)cc1C,8.2%
Cc1cccc(-c2nc(SCCCOc3ccc(Cl)c(C)c3)n3[nH]c(=O)cc3n2)c1,i
Cc1cccc(N2CCN(c3ncnc4onc(C)c34)CC2)c1C,-4.6%
CNC(=O)[C@@H](C1CC1)N1CCC[C@H]1C(=O)NCC1CC1,11.1%[44.1 µM]
O=C(NCCc1csc(-c2cccnc2)n1)C1NCCc2[nH]cnc21 (centres undefined),-14.4%
O=C(C1CCCC1)N1CCC(Cc2ccccc2)(C(=O)O)CC1,4.2%
C[C@@H]1CN(C2(C(=O)NCc3ccncc3)Cc3ccccc3C2)C[C@H](C)O1,1.8%
CC(=O)Nc1ccc(NC(=O)CN2C(=O)NC3(CCC(C(C)(C)C)CC3)C2=O)cc1 (centres undefined),i
COCc1nc(C2CCCN(C(=O)C3CC3)C2)no1 (centres undefined),51.5%
O=[S+]([O-])(c1cccs1)N1CCc2nc(C3CC3)nc(-c3ccc(Cl)cc3)c2CC1,3.98µM*
COc1ccc(OCC(=O)N2CCC(Cc3nc(-c4ccc(OC)cc4)no3)CC2)cc1,11.2µM*
COc1cccc(-c2noc(CC3CCN(C(=O)c4ccccc4C)CC3)n2)c1,i
COc1ccc(N2CC3CCC(C2)N3Cc2ccccc2)cc1,-10.7%
Cc1ccc(N2CCC3(CCCN3Cc3ccc(C4CCCO4)s3)CC2)nn1 (centres undefined),i
